# Most compounds without a hit are left out; they make up all but 2.5% or so of the library.
# iPSC survival up: enhancers of single-cell hiPSC survival, primary screen, ATPlite luminescence; 100% = ROCK inhibitor wells, 0% = DMSO; survival enhancement, % at 20 µM; 360,000 tested, 0.044% active; in the data active means survival enhancement above about 18%;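 further: cells exposed to compounds for 16 hours before the ATP read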
# CRFBP-R2 agonist: agonists of CRF-BP/CRF-R2 complex, primary screen, cell-based, HEK293, calcium dye fluorescence, uHTS; activation, % at 13.2 µM; AID 588473, 2011; calcium dye fluorescence (FLIPR); percent of saturating CRF peptide response; 350,000 tested, 0.46% active; CRF-binding protein / CRF receptor 2 complex (human);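 active means activation of at least 50%, plus an integration ratio under a set limit after plate pattern correction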
# H9c2 TAG inh: inhibitors of triacylglycerol accumulation, primary screen, cell-based, uHTS, fluorescence, H9c2; 230,000 tested, 0.66% active; H9c2 cells, Nile Red lipid (TAG) fluorescence; cells loaded with 200 µM oleic acid; inhibition, % at 12.5 µM;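 active means pattern-corrected inhibition of lipid staining of at least 50% with the nuclear-stain viability signal not falling by more than 50%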
# SKN-1 inh: suppressors of acrylamide-induced Pgst-4::GFP reporter in worms, primary screen, SKN-1 inhibitor project, whole organism, uHTS, GFP/RFP fluorescence ratio, strain VP596; C. elegans VP596 Pgst-4::GFP/RFP ratio, 24 h; AID 624304, 2012; 360,000 tested, 0.49% active; inhibition, % at 21.8 µM;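 active means interference check ratio from 0.5 to 1.5 plus GFP to RFP signal ratio inhibition reaching or exceeding a fixed threshold, cut at about 30% in these data, passing the limit was not always enough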
# Cardio protect: cardioprotection against H2O2-induced cell death, primary screen, uHTS, H9c2 cells, ATPLite luminescence. H9c2 cardiomyocytes, H2O2 injury protection, 2 h. protection from H2O2 cell death, % at 20 µM. 360,000 tested, 0.63% active. AID 588492, 2011;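 active means compounds giving at least 50% protection of heart cells from peroxide-induced death in the single-dose screen, raw or plate-pattern-corrected value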
# CRFR2-BP antag: antagonists of CRF-BP/CRF-R2 complex, primary screen, cell-based, HEK293, calcium dye fluorescence, uHTS; CRF-induced calcium fluorescence; inhibition, % at 11.8 µM; 350,000 tested, 0.59% active;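 active means inhibition of the ligand-induced calcium signal above about 50% at the single tested concentration, limit read from the data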
# Numbers stand for hits; . = inactive; / = no result shown.
SMILES,iPSC survival up,CRFBP-R2 agonist,H9c2 TAG inh,SKN-1 inh,Cardio protect,CRFR2-BP antag
CCC(c1nnnn1CCOC)N1CCN(C(=O)c2ccco2)CC1 (stereo not drawn),.,.,.,.,.,.
CCCCN(C(=O)C(C)Oc1ccc(Br)cc1)c1c(N)n(Cc2ccccc2)c(=O)[nH]c1=O (stereo not drawn),.,.,.,.,.,.
O=C(NCCCN1CCCCCC1)c1ccc(CS(=O)(=O)Cc2ccccc2F)o1,28,.,/,.,.,.
Oc1ccc(CNc2ccccc2F)c2cccnc12,.,.,.,.,.,.
COc1ccccc1N1CCN(C(=O)C2c3ccccc3Oc3ccccc32)CC1,.,.,57,.,.,.
COc1cc(Cl)ccc1NC(=O)COc1ccccc1C(=O)N1CCN(c2ccc(O)cc2)CC1,.,.,.,.,.,.
CC(C)C[C@H]1CN(CCCC[C@H]2CNC(=O)C(=O)N2CCc2ccc(O)cc2)C(=O)C(=O)N1CCC1CCCCC1,.,/,/,.,/,/
Cc1cc(C(O)c2ncc(-c3ccc(Oc4ccccc4)cc3)[nH]2)ccc1F (stereo not drawn),.,/,.,.,.,/
O=C1OCCN1C(=O)[C@H]1[C@H](c2ccc([N+](=O)[O-])cc2)C(c2ccc(F)cc2)=NN1c1ccc(Br)cc1,.,.,.,.,52,.
CCc1nnc(NS(=O)(=O)c2ccc(NC(=S)NC(=O)/C=C/c3ccc(OC)cc3)cc2)s1,.,.,/,.,.,.
Cc1nc(C(=O)N2CCC(n3nccc3NC(=O)Nc3ccccc3Cl)CC2)cs1,.,.,/,.,.,.
CCCNC(=S)N1CCC(NC(=O)Nc2ccc(C)cc2)CC1,.,.,.,.,.,.
Cc1cc(C(=O)CN2C(=O)NC(C)(c3cc(F)ccc3F)C2=O)c(C)n1C1CC1 (stereo not drawn),.,.,.,.,.,.
CC(=O)c1cccc(NC(=O)Nc2ccc3c(c2)N(C)C(=O)CS3)c1,.,.,/,.,52,.
CN(C)C(=O)c1cccc(-c2cnc3c(NC=O)cc(-c4ccccc4F)cn23)c1,.,/,.,.,.,/
C=C(C)c1nc(Oc2ccccc2)nc(Oc2ccccc2)n1,.,.,.,.,.,.
COC(=O)c1c(NC(=O)CN2CCN(Cc3ccc4c(c3)OCO4)CC2)sc(C)c1C,.,.,/,36,.,.
Cc1cc(N2CCN(S(=O)(=O)c3ccc(Cl)cc3)CC2)c2ccccc2n1,.,.,/,.,.,62
Cc1ccc(C)c(OCCC(=O)OCC(=O)NC(=O)NC2CCCC2)c1,.,.,.,.,.,.
COc1cc(/C=C2\SC(=S)N(NS(=O)(=O)c3ccc(C)cc3)C2=O)ccc1O,.,59.0,.,.,.,.
Cc1cc(C(=O)CCl)c(C)n1CCc1ccc(F)cc1,.,.,.,.,.,.
Cc1cc(O)c(C(C)C)cc1NC(=O)Nc1ccc([N+](=O)[O-])cc1,.,.,.,44,.,.
O=C(COC(=O)c1cccc(S(=O)(=O)N2CCOCC2)c1)Nc1ncc(C(F)(F)F)cc1Cl,.,.,.,41.9,.,.
CC1CN(S(=O)(=O)c2ccc(C(=O)N3CCc4ccccc43)cc2)CC(C)O1 (stereo not drawn),.,.,.,.,.,110
COc1ccccc1C1C=C(c2ccc(Cl)cc2)Nc2nc(N3C(=O)CCC3=O)nn21 (stereo not drawn),.,.,.,.,.,.
SMILES,iPSC survival up,CRFBP-R2 agonist,H9c2 TAG inh,SKN-1 inh,Cardio protect,CRFR2-BP antag
O=C(c1ccccc1[N+](=O)[O-])N1CCc2ccccc2C1,.,.,/,.,.,.
COc1ccc(-c2nnc(NC(=O)c3ccc(S(=O)(=O)N4CCCc5ccccc54)cc3)o2)cc1,.,.,.,.,62.9,.
CCNC(=O)C1CCCN(C(=O)c2ccc(F)c(Cl)c2)CC1 (stereo not drawn),.,/,.,.,.,/
Cc1ccccc1NC(=O)Nc1nc(CN)cs1,.,/,.,.,.,/
C[C@H](NC(=O)Nc1ccc2c(c1)OCCO2)C(=O)O,.,.,/,.,.,96
Cc1ccc([C@@H]2C[C@H]3[C@@H](CN2S(=O)(=O)c2ccc(C)cc2)C(=O)C[C@@H](c2ccc(Cl)cc2)N3S(=O)(=O)c2ccc(C)cc2)cc1,.,.,.,.,.,.
CCN(CC)CCN(C(=O)CN1C(=O)c2ccccc2C1=O)c1nc2cc3c(cc2s1)OCO3,.,.,.,.,.,76
Fc1ccccc1N1CCN(CC2CCCCC2)CC1,.,.,/,.,.,.
O=C(O)c1cccc2c1C(=O)N(Cc1ccccc1)C2,.,.,/,.,.,63.1
O=C(CSc1nc2ccccc2c(=O)[nH]1)N1CCOCC1,.,.,/,.,67,.
Cc1ccc(NC(=S)NNc2ncc(C(F)(F)F)cc2Cl)c(C)c1,.,.,.,.,.,.
Cc1ccc([C@H]2C(C(=O)O)=CC[C@@H](c3ccc(C)cc3)N2S(=O)(=O)c2ccc(C)cc2)cc1,.,.,.,.,.,94
CC(=O)Nc1cc(-c2ccccc2CN(C)C)cn2c(-c3ccc(C(C)=O)cc3)cnc12,.,/,.,.,.,/
CC(C)C(=O)NC(c1cccs1)c1cc([N+](=O)[O-])c2cccnc2c1O (stereo not drawn),.,.,/,.,55.6,.
CSc1cccc(NC(=S)N(CCCN2CCCC2)Cc2cccn2Cc2ccc(Cl)cc2)c1,.,.,57,.,.,.
COC(=O)c1ccc(C#Cc2ccccc2)o1,.,.,.,37.1,.,.
Cc1noc(/C=C/c2cccnc2)c1[N+](=O)[O-],.,.,/,.,.,.
COc1ccc(/C=C2\SC(=S)N(CC(=O)NCCO)C2=O)cc1,.,.,.,.,.,59.8
Cc1ccc(-c2oc3ccccc3c(=O)c2O)cc1,.,.,.,.,73.5,.
Cc1ccc(SCCC(=O)N/N=C/c2ccccc2O)cc1,.,.,.,.,65,.
O=C(O)C(Cc1ccccc1)N1C(=O)/C(=C/c2cccnc2)SC1=S (stereo not drawn),.,.,.,.,.,.
COc1cccc(-c2cnc3c(NC=O)cc(-c4cc(OC)c(OC)c(OC)c4)cn23)c1,.,/,.,.,71,/
Cc1ccc(C)c(N2CCN(C(c3ccc(N(C)C)cc3)c3nnnn3C(C)(C)C)CC2)c1 (stereo not drawn),.,.,.,45.7,.,.
CCCCCc1ccc(C(=O)CCC(=O)OCC(=O)N(CC)c2c(N)n(Cc3ccccc3)c(=O)[nH]c2=O)cc1,.,.,.,.,.,.
Cc1ccc2c(c1)C(C)CC(C)(C)N2C(=O)CN1CCN(C)CC1 (stereo not drawn),.,.,.,.,.,68
CCCS(=O)(=O)NC(=O)C1(C)CCCN(C(=O)c2ccc(F)cc2Cl)C1 (stereo not drawn),.,/,.,.,.,/

# From PubChem
